Reference: article PMC11006913
Where a chain is given by its changes, count along the chain named.

How the values were obtained:
Assay in all cases: PBM; 200 nM protein, PBS
Details in all cases: dsDNA, one strand shown
HESX1 [1] = target: HESX1 (Homo sapiens, UniProt Q9UBX0 95-180, R165K)
SIX6 [2] = target: T1, SIX6 (Homo sapiens, UniProt O95475 114-200, L167I)
T1 sequence: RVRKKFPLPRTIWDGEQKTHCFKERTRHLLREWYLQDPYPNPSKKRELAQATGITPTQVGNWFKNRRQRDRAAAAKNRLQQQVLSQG

HOXC9 [3] = target: HOXC9 (Homo sapiens, UniProt P31274 178-260, K195R)
Chain of HOXC9 (Homo sapiens, UniProt P31274 178-260, K195R) (P31274 178-260 K195R): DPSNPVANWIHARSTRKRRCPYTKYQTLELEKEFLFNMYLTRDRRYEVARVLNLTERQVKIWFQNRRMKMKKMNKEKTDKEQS

SIX6 [4] = target: T2, SIX6 (Homo sapiens, UniProt O95475 114-200, L143V)
T2 sequence: T1 sequence with L30V, I54L

PAX4 [5] = target: T3, PAX4 (Homo sapiens, UniProt O43316 9-242, R200K)
T3 sequence: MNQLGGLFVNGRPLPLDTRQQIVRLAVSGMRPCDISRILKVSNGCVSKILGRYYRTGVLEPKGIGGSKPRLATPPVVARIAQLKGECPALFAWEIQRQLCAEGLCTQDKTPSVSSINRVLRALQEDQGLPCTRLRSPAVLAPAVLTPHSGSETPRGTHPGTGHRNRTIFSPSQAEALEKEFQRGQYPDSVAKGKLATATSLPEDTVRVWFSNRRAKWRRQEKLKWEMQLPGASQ

SIX6 [6] = target: T4, SIX6 (Homo sapiens, UniProt O95475 114-200, H141N)
T4 sequence: T1 sequence with H28N, I54L

SIX6 [7] = target: T5, SIX6 (Homo sapiens, UniProt O95475 114-200, T165P)
T5 sequence: T1 sequence with T52P, I54L

PAX4 [8] = target: T6, PAX4 (Homo sapiens, UniProt O43316 9-242)
T6 sequence: T3 sequence with K192R

SIX6 [9] = target: T7, SIX6 (Homo sapiens, UniProt O95475 114-200, L167M)
T7 sequence: T1 sequence with I54M

SIX6 [10] = target: T8, SIX6 (Homo sapiens, UniProt O95475 114-200, L143M)
T8 sequence: T1 sequence with L30M, I54L

SIX6 [11] = target: T9, SIX6 (Homo sapiens, UniProt O95475 114-200, L143I)
T9 sequence: T1 sequence with L30I, I54L

SIX6 [12] = target: T10, SIX6 (Homo sapiens, UniProt O95475 114-200, T165G)
T10 sequence: T1 sequence with T52G, I54L

HESX1 [13] = target: HESX1 (Homo sapiens, UniProt Q9UBX0 95-180)
Chain of HESX1 (Homo sapiens, UniProt Q9UBX0 95-180) (Q9UBX0 95-180): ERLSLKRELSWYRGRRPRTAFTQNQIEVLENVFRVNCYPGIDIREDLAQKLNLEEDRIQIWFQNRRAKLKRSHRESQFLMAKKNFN

HOXA2 [14] = target: HOXA2 (Homo sapiens, UniProt O43364 129-215, R185T)
Chain of HOXA2 (Homo sapiens, UniProt O43364 129-215, R185T) (O43364 129-215 R185T): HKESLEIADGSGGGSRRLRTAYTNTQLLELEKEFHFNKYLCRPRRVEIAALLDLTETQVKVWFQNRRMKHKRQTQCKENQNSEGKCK

SIX6 [15] = target: T11, SIX6 (Homo sapiens, UniProt O95475 114-200, T139Q)
T11 sequence: T1 sequence with T26Q, I54L

HOXC9 [16] = target: HOXC9 (Homo sapiens, UniProt P31274 178-260)
Chain of HOXC9 (Homo sapiens, UniProt P31274 178-260) (P31274 178-260): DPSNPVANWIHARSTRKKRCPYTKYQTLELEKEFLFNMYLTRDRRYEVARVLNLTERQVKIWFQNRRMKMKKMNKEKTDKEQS

SIX6 [17] = target: T12, SIX6 (Homo sapiens, UniProt O95475 114-200, T165A)
T12 sequence: T1 sequence with T52A, I54L

PAX4 [18] = target: T13, PAX4 (Homo sapiens, UniProt O43316 9-242, R200Q)
T13 sequence: T3 sequence with K192Q

HOXC9 [19] = target: HOXC9 (Homo sapiens, UniProt P31274 178-260, R193K)
Chain of HOXC9 (Homo sapiens, UniProt P31274 178-260, R193K) (P31274 178-260 R193K): as the sequence (P31274 178-260) above, with R16K counted along it

HOXA2 [20] = target: HOXA2 (Homo sapiens, UniProt O43364 129-215, R185K)
Chain of HOXA2 (Homo sapiens, UniProt O43364 129-215, R185K) (O43364 129-215 R185K): as the sequence (O43364 129-215 R185T) above, with T57K counted along it

PAX4 [21] = target: T14, PAX4 (Homo sapiens, UniProt O43316 9-242, F177V)
T14 sequence: T3 sequence with F169V, K192R

SIX6 [22] = target: T15, SIX6 (Homo sapiens, UniProt O95475 114-200, L167V)
T15 sequence: T1 sequence with I54V

PAX4 [23] = target: T16, PAX4 (Homo sapiens, UniProt O43316 9-242, F177Y)
T16 sequence: T3 sequence with F169Y, K192R

HESX1 [24] = target: HESX1 (Homo sapiens, UniProt Q9UBX0 95-180, R109Q)
Chain of HESX1 (Homo sapiens, UniProt Q9UBX0 95-180, R109Q) (Q9UBX0 95-180 R109Q): as the sequence (Q9UBX0 95-180) above, with R15Q counted along it

SIX6 [25] = target: T17, SIX6 (Homo sapiens, UniProt O95475 114-200)
T17 sequence: T1 sequence with I54L

SIX6 [26] = target: T18, SIX6 (Homo sapiens, UniProt O95475 114-200, T165I)
T18 sequence: T1 sequence with T52I, I54L

HESX1 [27] = target: HESX1 (Homo sapiens, UniProt Q9UBX0 95-180, P111T)
Chain of HESX1 (Homo sapiens, UniProt Q9UBX0 95-180, P111T) (Q9UBX0 95-180 P111T): as the sequence (Q9UBX0 95-180) above, with P17T counted along it

HOXC9 [28] = target: HOXC9 (Homo sapiens, UniProt P31274 178-260, R222W)
Chain of HOXC9 (Homo sapiens, UniProt P31274 178-260, R222W) (P31274 178-260 R222W): as the sequence (P31274 178-260) above, with R45W counted along it

HESX1 [29] = target: HESX1 (Homo sapiens, UniProt Q9UBX0 95-180, F115L)
Chain of HESX1 (Homo sapiens, UniProt Q9UBX0 95-180, F115L) (Q9UBX0 95-180 F115L): as the sequence (Q9UBX0 95-180) above, with F21L counted along it

PAX4 [30] = target: T19, PAX4 (Homo sapiens, UniProt O43316 9-242, R227W)
T19 sequence: T3 sequence with K192R, R219W

HOXA2 [31] = target: HOXA2 (Homo sapiens, UniProt O43364 129-215, Y150S)
Chain of HOXA2 (Homo sapiens, UniProt O43364 129-215, Y150S) (O43364 129-215 Y150S): as the sequence (O43364 129-215 R185T) above, with Y22S, T57R counted along it

HOXA2 [32] = target: HOXA2 (Homo sapiens, UniProt O43364 129-215)
Chain of HOXA2 (Homo sapiens, UniProt O43364 129-215) (O43364 129-215): as the sequence (O43364 129-215 R185T) above, with T57R counted along it

Chain of HESX1 (Homo sapiens, UniProt Q9UBX0 95-180, R165K) (Q9UBX0 95-180 R165K): as the sequence (Q9UBX0 95-180) above, with R71K counted along it

With GCCAGACC the binding signal (HESX1 [1]) was 6.33 upbm affinity estimate (log intensity, higher = more binding, comparable within an allelic series), the binding signal (SIX6 [2]) was 9.01 upbm affinity estimate (log intensity, higher = more binding, comparable within an allelic series) and the binding signal (HOXC9 [3]) was 9.5 upbm affinity estimate (log intensity, higher = more binding, comparable within an allelic series). For the same sequence, the binding signal (SIX6 [4]) was 8.79 upbm affinity estimate (log intensity, higher = more binding, comparable within an allelic series), the binding signal (PAX4 [5]) was 9.2 upbm affinity estimate (log intensity, higher = more binding, comparable within an allelic series) and the binding signal (SIX6 [6]) was 9.01 upbm affinity estimate (log intensity, higher = more binding, comparable within an allelic series). The binding signal (SIX6 [7]) was 8.91 upbm affinity estimate (log intensity, higher = more binding, comparable within an allelic series), the binding signal (PAX4 [8]) was 9.05 upbm affinity estimate (log intensity, higher = more binding, comparable within an allelic series) and the binding signal (SIX6 [9]) was 9.01 upbm affinity estimate (log intensity, higher = more binding, comparable within an allelic series). The binding signal (SIX6 [10]) was 8.95 upbm affinity estimate (log intensity, higher = more binding, comparable within an allelic series), the binding signal (SIX6 [11]) was 8.96 upbm affinity estimate (log intensity, higher = more binding, comparable within an allelic series) and the binding signal (SIX6 [12]) was 9.08 upbm affinity estimate (log intensity, higher = more binding, comparable within an allelic series). The binding signal (HESX1 [13]) was 6.38 upbm affinity estimate (log intensity, higher = more binding, comparable within an allelic series), the binding signal (HOXA2 [14]) was 7.3 upbm affinity estimate (log intensity, higher = more binding, comparable within an allelic series) and the binding signal (SIX6 [15]) was 9.06 upbm affinity estimate (log intensity, higher = more binding, comparable within an allelic series). For the same sequence, the binding signal (HOXC9 [16]) was 9.48 upbm affinity estimate (log intensity, higher = more binding, comparable within an allelic series), the binding signal (SIX6 [17]) was 9.03 upbm affinity estimate (log intensity, higher = more binding, comparable within an allelic series) and the binding signal (PAX4 [18]) was 9.35 upbm affinity estimate (log intensity, higher = more binding, comparable within an allelic series). The binding signal (HOXC9 [19]) was 9.46 upbm affinity estimate (log intensity, higher = more binding, comparable within an allelic series), the binding signal (HOXA2 [20]) was 10.5 upbm affinity estimate (log intensity, higher = more binding, comparable within an allelic series) and the binding signal (PAX4 [21]) was 9.2 upbm affinity estimate (log intensity, higher = more binding, comparable within an allelic series). For the same sequence, the binding signal (SIX6 [22]) was 8.94 upbm affinity estimate (log intensity, higher = more binding, comparable within an allelic series), the binding signal (PAX4 [23]) was 9.19 upbm affinity estimate (log intensity, higher = more binding, comparable within an allelic series) and the binding signal (HESX1 [24]) was 6.33 upbm affinity estimate (log intensity, higher = more binding, comparable within an allelic series). The binding signal (SIX6 [25]) was 9.02 upbm affinity estimate (log intensity, higher = more binding, comparable within an allelic series), the binding signal (SIX6 [26]) was 8.93 upbm affinity estimate (log intensity, higher = more binding, comparable within an allelic series) and the binding signal (HESX1 [27]) was 6.36 upbm affinity estimate (log intensity, higher = more binding, comparable within an allelic series). For the same sequence, the binding signal (HOXC9 [28]) was 9.66 upbm affinity estimate (log intensity, higher = more binding, comparable within an allelic series), the binding signal (HESX1 [29]) was 6.43 upbm affinity estimate (log intensity, higher = more binding, comparable within an allelic series) and the binding signal (PAX4 [30]) was 9.26 upbm affinity estimate (log intensity, higher = more binding, comparable within an allelic series). The binding signal (HOXA2 [31]) was 10.4 upbm affinity estimate (log intensity, higher = more binding, comparable within an allelic series) and the binding signal (HOXA2 [32]) was 7.38 upbm affinity estimate (log intensity, higher = more binding, comparable within an allelic series).
For CAGGCGCC, the binding signal (HESX1 [1]) was 6.55 upbm affinity estimate (log intensity, higher = more binding, comparable within an allelic series), the binding signal (SIX6 [2]) was 8.87 upbm affinity estimate (log intensity, higher = more binding, comparable within an allelic series) and the binding signal (SIX6 [4]) was 8.82 upbm affinity estimate (log intensity, higher = more binding, comparable within an allelic series). The binding signal (SIX6 [6]) was 8.85 upbm affinity estimate (log intensity, higher = more binding, comparable within an allelic series), the binding signal (SIX6 [7]) was 8.98 upbm affinity estimate (log intensity, higher = more binding, comparable within an allelic series) and the binding signal (SIX6 [9]) was 8.93 upbm affinity estimate (log intensity, higher = more binding, comparable within an allelic series). The binding signal (SIX6 [10]) was 8.82 upbm affinity estimate (log intensity, higher = more binding, comparable within an allelic series), the binding signal (SIX6 [11]) was 8.87 upbm affinity estimate (log intensity, higher = more binding, comparable within an allelic series) and the binding signal (SIX6 [12]) was 8.8 upbm affinity estimate (log intensity, higher = more binding, comparable within an allelic series). For the same sequence, the binding signal (HESX1 [13]) was 6.51 upbm affinity estimate (log intensity, higher = more binding, comparable within an allelic series), the binding signal (SIX6 [15]) was 8.84 upbm affinity estimate (log intensity, higher = more binding, comparable within an allelic series) and the binding signal (SIX6 [17]) was 8.89 upbm affinity estimate (log intensity, higher = more binding, comparable within an allelic series). The binding signal (SIX6 [22]) was 8.89 upbm affinity estimate (log intensity, higher = more binding, comparable within an allelic series), the binding signal (HESX1 [24]) was 6.57 upbm affinity estimate (log intensity, higher = more binding, comparable within an allelic series) and the binding signal (SIX6 [25]) was 8.81 upbm affinity estimate (log intensity, higher = more binding, comparable within an allelic series). For the same sequence, the binding signal (SIX6 [26]) was 8.87 upbm affinity estimate (log intensity, higher = more binding, comparable within an allelic series), the binding signal (HESX1 [27]) was 6.52 upbm affinity estimate (log intensity, higher = more binding, comparable within an allelic series) and the binding signal (HESX1 [29]) was 6.58 upbm affinity estimate (log intensity, higher = more binding, comparable within an allelic series).
